This is a sample that favours compounds with a hit; in the whole collection about 21% have one here.
NS1 inh: qHTS Assay for Inhibitors of Influenza NS1 Protein Function; Potency, µM (titrated, usually from 46.1 µM); 270,000 tested, 0.4% active; calls by dose curve; also: actives are rising curves; nearly all actives have a fitted effect of over 50% in size
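Recovery from NS1-induced slow growth read by OD600 in budding yeast switched to galactose assay medium (pH 6.0, -URA) at 1:100 dilution. Compound 23 nl per well; the matching strain lacking NS1 serves as control.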
SARS PLpro yeast: qHTS of Yeast-based Assay for SARS-CoV PLP. AID 485353, 2010. 330,000 tested, 0.19% active. Potency, µM (series often up to 32.9 µM), actives largely listed as activators. S. cerevisiae expressing SARS-CoV PLpro, growth rescue; calls by dose curve; also: nearly all actives have a fitted effect of over 55% in size
Pf growth 96h: Primary qHTS for delayed death inhibitors of the malarial parasite plastid, 96 hour incubation. P. falciparum luciferase reporter growth, 96 h. Potency, µM (doses to about 28.7 µM), hits mostly inhibitors. 320,000 tested, 6.9% active. AID 504834, 2011
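96 h incubation, 37 C, 5% CO2, of luciferase-reporter P. falciparum-infected RBCs (2% hematocrit, 0.05% parasitemia final) with test compounds; endpoint luminescence.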
Cycloheximide cs: Cycloheximide Counterscreen for Small Molecule Inhibitors of Shiga Toxin; cell reporter, cycloheximide protein synthesis inhibition counterscreen; max response, %; 300,000 tested, 12% active; AID 2314, 2010; in the data active = max response mostly above about 13%, no sharp cut-off; inactive = mostly below about 14%; also: read at 38.3 µM for the half of the compounds with a filed dose
Shiga inhibitor: A qHTS for Small Molecule Inhibitors of Shiga Toxin | 290,000 tested, 9.2% active | Vero cells, Shiga toxin protein synthesis inhibition reporter | inhibition, % at 38.7 µM; in the data active = inhibition mostly above about 28%, no sharp cut-off; inactive = mostly below about 43%
Pf growth 48h: Primary qHTS for delayed death inhibitors of the malarial parasite plastid, 48 hour incubation; P. falciparum luciferase growth in erythrocytes, 48 h; Potency, µM (highest dose often 28.7 µM), hits mostly inhibitors; 310,000 tested, 5.9% active; AID 504832, 2011
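First compound was added to culture medium, then infected red cells at 0.1% parasitemia and 2% hematocrit (final). After incubation at 37 C under 5% CO2, luciferase detection reagent was dispensed and light output recorded.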
Each line names hits and unclear results; the compound was inactive in the other large screens. Unless noted, calls follow the shape of the dose curve; as a rule, active = well fitted inhibition curve with a large enough effect; inconclusive = small, poorly fitted or top-dose-only effect, or another doubt; inactive = no such curve, though single readings can be large or run the other way.

CC(C)(C)OC(=O)NCCCC[C@@H](C(=O)NCCCCCCCCCCC(=O)N1CCN(C(=O)OC(C)(C)C)CC1)n1cc(CCCC(=O)O)nn1	Pf growth 96h 5.86µM, Pf growth 48h 7.38µM (no result: NS1 inh, Cycloheximide cs, Shiga inhibitor)
O=C(NCCc1ccccc1)C(=O)NCC1OCCN1S(=O)(=O)c1cc(F)ccc1F (stereo unspecified)	none
CC(=O)Nc1ccccc1OC(=O)N(C)C	none (no result: Pf growth 96h)
O=[N+]([O-])c1ccc(NC(=S)N2CCCC2)cc1	none
CCCCn1c(N)c(N(CC(C)C)C(=O)c2cccc(S(=O)(=O)N(C)c3ccc(C)cc3)c2)c(=O)[nH]c1=O	Pf growth 96h inconclusive, Pf growth 48h 6.6µM (no result: NS1 inh, Cycloheximide cs, Shiga inhibitor)
O=C(c1ccc([N+](=O)[O-])cc1)n1nc(-c2ccccc2)nc1NCc1ccccc1	Cycloheximide cs 47, Shiga inhibitor 69
NC(=O)C1(N2CCCCC2)CCN(C(=O)Nc2ccccc2C(F)(F)F)CC1	Pf growth 96h 1.7µM
COc1ccc(-n2nc(C(=O)NCC(=O)N3CCN(c4ccccc4F)CC3)c3ccccc3c2=O)cc1OC	Pf growth 96h inconclusive, Cycloheximide cs 25, Pf growth 48h inconclusive
CN1C(=O)C(Cc2ccc(OCc3ccccc3)cc2)C(=O)N(C)C1=O	Cycloheximide cs 38, Shiga inhibitor 67
COC(=O)c1cnc(NNS(=O)(=O)c2ccc(C(F)(F)F)cc2)nc1C(F)(F)F	none
CC(C)c1ccc(-n2c(O)c(/C=N/NC(=O)c3ccccc3O)c(=O)[nH]c2=S)cc1	NS1 inh inconclusive, Cycloheximide cs 33, Shiga inhibitor 48
CCCCn1c(N)c(N(CCC(C)C)C(=O)c2ccc([N+](=O)[O-])s2)c(=O)[nH]c1=O	Pf growth 96h inconclusive, Pf growth 48h 9.3µM (no result: NS1 inh, Cycloheximide cs, Shiga inhibitor)
Cn1c(C(C#N)C(=O)c2ccco2)nc2ccccc21 (stereo unspecified)	Cycloheximide cs 34.0, Shiga inhibitor 70.8
Oc1cc(Nc2ccccc2)cc2cccnc12	Pf growth 96h 2.6µM, Pf growth 48h 2.1µM (no result: NS1 inh, Cycloheximide cs, Shiga inhibitor)
O=c1[nH]c(=O)n(-c2ccccc2F)c(O)c1/C=C1\C=Nc2ccccc21	Cycloheximide cs 6.6
Nc1nonc1-n1nnc(C(=O)N/N=C/c2ccncc2)c1CSc1ccccc1	none
Cc1cc[n+](-c2nc3ccccc3nc2[N-]S(=O)(=O)c2ccccc2)cc1	none
O=C(NC1CCCCCC1)c1ccc(=O)n(Cc2ccccc2)n1	Pf growth 96h inconclusive (no result: NS1 inh)
Cc1ccccc1NC(=O)Cn1c(=O)oc2ccccc21	Pf growth 96h 4.15µM
Cc1ccc(/C=N/NC(=O)c2ccccn2)o1	Pf growth 96h inconclusive, Cycloheximide cs 42, Shiga inhibitor 47
CCc1cc2c(SCC(=O)c3cccs3)ncnc2s1	Cycloheximide cs 16
O=C(Nc1ccc2c(c1)CCC2)c1ccc(Cl)nc1	Cycloheximide cs 59, Shiga inhibitor 64 (no result: NS1 inh)
Cc1ccc2nc3c(cc(C#N)c(=N)n3Cc3cccnc3)c(=O)n2c1	Pf growth 96h inconclusive
O=S(=O)(Cc1ccc(Cl)cc1)N1CCN(c2ncccn2)CC1	none
O=C(c1ccc(F)cc1)n1c(NCc2ccccc2)n[nH]c1=S	none
O=C(N/N=C/c1cnc(N2CCOCC2)s1)c1ccccc1	Cycloheximide cs 20
CCOc1ccc(N2CC(C(=O)N3CCc4ccccc43)CC2=O)cc1 (stereo unspecified)	none
COc1cc(C2NCC(c3ccc(Cl)cc3Cl)c3c2[nH]c2ccccc32)cc(OC)c1OC (stereo unspecified)	Pf growth 96h 11.7µM, Pf growth 48h 13.1µM
COc1ccc(CNC(=O)C2CCN(S(=O)(=O)c3cccc4nonc34)CC2)cc1	none
S=C(N/N=C/c1ccccc1Cl)Nc1cccc(Cl)c1Cl	none
Cc1ccc(-n2c(O)c(/C=C3/C(c4ccccc4)=Nc4ccccc43)c(=O)[nH]c2=O)cc1	Pf growth 96h 7.38µM, Cycloheximide cs 28.8, Shiga inhibitor 63.1, Pf growth 48h 8.28µM
O=C(CSc1ccccn1)Nc1ccc(Cl)c([N+](=O)[O-])c1	Pf growth 96h inconclusive (no result: NS1 inh)
Cn1c(C(C#N)C(=O)Cc2cccc3ccccc23)nc2ccccc21 (stereo unspecified)	none
Cc1ccccc1CNC(=O)c1ccc(Cl)c([N+](=O)[O-])c1	none
Cc1cc(F)ccc1S(=O)(=O)N1CCCOC1CNC(=O)C(=O)NC1CC1 (stereo unspecified)	none
CN(CC(=O)NCC(c1ccco1)N1CCCCC1)S(=O)(=O)c1ccc(Cl)cc1 (stereo unspecified)	Pf growth 96h inconclusive, Pf growth 48h 8.28µM (no result: NS1 inh, Cycloheximide cs, Shiga inhibitor)
O=C(CSc1nnc(Cc2ccccc2)o1)Nc1ccccc1	none
O=C(NCc1ccccc1)c1cccc(Br)n1	none
Cc1cc(-c2nnc(SCCC(=O)Nc3ccccc3)o2)no1	Pf growth 96h inconclusive, Cycloheximide cs 35
CN(c1ccc(C(=O)NCc2ccco2)cc1)S(C)(=O)=O	none (no result: Pf growth 96h)
Cc1cccc(-n2c(O)c(/C=C/C=Nc3ccccc3)c(=O)[nH]c2=O)c1	none
Cc1ccc(N/N=C/c2ccc(N3CCOCC3)cc2)cc1C	Pf growth 96h 10µM, Cycloheximide cs 59, Shiga inhibitor 136
Cc1ccc(OCCNC(=O)Cc2ccc(F)cc2)cc1	none
CC(=O)Nc1ccc(Nc2cc(C)nc3c(-c4ccc(Cl)cc4)cnn23)cc1	Cycloheximide cs 52, Shiga inhibitor 36
CCOC(=O)C1=C(C)Nc2sc(C(=O)c3ccc(F)cc3)c(N)c2C1c1ccc(C(=O)OC)cc1 (stereo unspecified)	NS1 inh inconclusive, Pf growth 96h 4.7µM, Pf growth 48h 7.4µM
O=C(CCSc1nnc(-c2ccncc2)o1)Nc1ccccc1	none
COc1ccc(/C=C/c2nnc(NC(C)=O)s2)cc1	Cycloheximide cs 35, Shiga inhibitor 72
Cc1cc(N2CCOCC2)n2ncc(-c3ccc(Cl)cc3)c2n1	Cycloheximide cs 75, Shiga inhibitor 120
CS(=O)(=O)c1ncc(Cl)c(C(=O)Nc2ccc3ccccc3c2)n1	none
COCCn1c(SCC(=O)Nc2ccc(S(N)(=O)=O)cc2)nc2ccccc21	none (no result: Pf growth 96h)
CC1CCCCN1CC(=O)c1c(N)n(Cc2ccccc2)c(=O)n(C)c1=O (stereo unspecified)	none (no result: NS1 inh)
O=C(CC1(CC(=O)N2CCOCC2)CCCC1)Nc1ccccc1	none (no result: NS1 inh, Cycloheximide cs, Shiga inhibitor)
COc1ccc(Oc2c(-c3ccc(O)cc3O)n[nH]c2C)cc1	none
COc1cccc(C2=CC(=O)C[C@H](c3ccc(Cl)cc3)C2)c1OC	Pf growth 48h inconclusive (no result: NS1 inh, Cycloheximide cs, Shiga inhibitor)

Source: PubChem BioAssay
